One experiment deals with FZD1. The experiment is described as follows: pooled miR-30 sensor sort-seq; sequence = guide strand. Conditions: shRNA.
TTGAGGGTCTTGCCGGACCAGA yielded a sensor-assay potency score (higher = more potent) of -1.52.
TTGTCATTACACACCACTCGGT displayed a sensor-assay potency score (higher = more potent) of -0.649.
On the same count and under the same terms, the result for ATGAAGACCGTGAAGTCCGGGC reads -0.0414; that for TACTTAATCATGAAGACCGTGA, -0.126.

The target of the next experiment is FZD4. Described as above. As to conditions: shRNA.
The sequence TTTGCTATCTGAAAGACCCAGT gave a sensor-assay potency score (higher = more potent) of 0.327.
TCAGTCTTTCTAACTTGTCTGT came in with a sensor-assay potency score (higher = more potent) of -0.388.
TTGGTTTCCAACATAGCACAAG: the sensor-assay potency score (higher = more potent) was -0.766.
Still for that read-out and setting: to TATTATAGCACATACTGAGAAA belongs -1.2; to TAACAGGCAATCACACACGTTG, -0.53; to TATCAGTGAACTCCTTGGCTGA, -0.901.
Sequence TCTTTCTAACTTGTCTGTCTTT came in with a sensor-assay potency score (higher = more potent) of -0.962.
On the same count and under the same terms, the result for TTTTAGTAGAATTTCCTCCAAA reads -0.591; that for TTGACTGAAAGACACATGCCGC, -0.778; that for AACTTGTCTGTCTTTGTCCCAT, 0.289.
Still for that read-out and setting: to TACAGTACTGAGAACACCCCAA belongs 0.428.

The next experiment has as its target FZD5. The description is as above. As to conditions: shRNA.
TACTTGAGCATGAGCACCCAGT had a sensor-assay potency score (higher = more potent) of -0.921.
Same read-out and setting: to TCCATGTCGATGAGGAAGGTGG belongs -1.25.
TTCTCCAGCTTGTCCGTCTTGG came in with a sensor-assay potency score (higher = more potent) of -0.54.
On to TAGAGCATAGGAAGAAGCGCAG, for which the sensor-assay potency score (higher = more potent) is -0.267.
The same measure, in the same setting: the result for TAGCAGGCCACCACAATGCTGG reads -0.787; that for TCCAGCTTGTCCGTCTTGGTGC, -1.11; that for AGGAGCAGCAGCAACAGCGAGG, -2.13.
The same measure, in the same setting: the result for TTGATGACGCTGCGGATGCGGA reads -1.12; that for TCTCGCGGTAGTGCTGCTCGTA, -1.3.
TTCCATGTCGATGAGGAAGGTG displayed a sensor-assay potency score (higher = more potent) of -0.703.
On the same count and under the same terms, to TAGAGCAGCGTGAAGATGCCGA belongs 0.0125.
The sequence TAGGAAGAAGCGCAGGTCCGGC displayed a sensor-assay potency score (higher = more potent) of -0.902.

The next experiment has as its target FZD8. Described as above. As to conditions: shRNA.
TAAGACACGGAGCTCGCCGTGC displayed a sensor-assay potency score (higher = more potent) of -0.78.
Still for that read-out and setting: the result for TTATATCTGTTCTTACAGGGGT reads -0.138.
For the sequence ATAATTAAGACATTTCTTGTTT, the sensor-assay potency score (higher = more potent) is 0.00747.
Sequence TTTACTTAAGGCATTTGCCTGG came in with a sensor-assay potency score (higher = more potent) of 0.501.
Still for that read-out and setting: to TTGTAGTCCATGCACAGCGTGT belongs -1.01.
In turn, TGTAGGTGTAGTTGTAGCCGAT displayed a sensor-assay potency score (higher = more potent) of -0.983.
TTCTTGTAGTCCTCTAGGCAGA returned a sensor-assay potency score (higher = more potent) of -1.02.
On the same count and under the same terms, the result for TGTTGCTTGATGACCGAGCGGA reads -0.353; that for TATCATGCTAATAGCAATCAAC, -0.951.
The same measure, in the same setting: to TTGATGACCGAGCGGATGCGGA belongs -1.04.
The same measure, in the same setting: to TATATCTGTTCTTACAGGGGTA belongs -0.151; to TACTTGAGCATGAAGACGGCGT, 0.273.

These data come from the OligoGym collection.
Note: reference of the scale not given here.
